According to the supplement of paper PMC11417369:
The full ranking holds about 25,000 sequences; the median of “ln(normalized median fluorescence intensity)” is about 7.1, and the highest 2% start at about 10. The sample holds the highest values, similar sequences and a random draw of the others, so the mix is not that of the screen.

tested on: PfSIP2 AP2 domain 1 (GST-tagged); assay: gcPBM binding intensity (ln(normalized median fluorescence intensity)); higher = stronger DNA binding
In short: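 Plasmodium falciparum DNA-binding domains carrying a GST tag were expressed in E. coli and applied for 1 h, at about 25 μg on average, to an Agilent 4 × 180k array. The array held primer-extended double-stranded 36-bp intergenic genomic probes together with negative controls, and binding took place in 1× PBS with 1% milk, 0.2 mg/ml BSA, 0.5% salmon testes DNA and 0.03% Triton X-100. An Alexa488 anti-GST antibody detected bound protein, and the array was scanned at 488 nm. Binding intensity is taken as the highest Masliner-normalised natural-log median intensity across replicate spots of either probe orientation.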

| Sequence | gcPBM binding intensity (ln) |
| --- | --- |
| ACAATAAAGAACAGTATGCACTTTTATGCATGCGTA | 8.94 |
| TACAACAATTTTTGCACACACCAAAACATAAAATAA [CACACA_site4964] | 7.52 |
| TATGTATGTTAGTGTGCACACATAAATATTATATAT [CACACA_site9121] | 9.26 |
| TTTAATTTTTATATAACACACATATTGTAATTATGT [CACACA_site4566] | 6.97 |
| TAATGATAAATACATACACACAAAAAATAATATATA [CACACA_site2576] | 6.85 |
| TTTAATTGATAATGAAGACAATTATATGCATCCAAA [TGCATGCA_negctrl_site138] | 6.79 |
| TATATTGCAAAAAGTACACACATAAATAAATACATA [CACACA_site6589] | 7.23 |
| ATATATATATAGTGCACACTTAAGAATATAAAGAGG [CACACA_site1151] | 10.1 |
| AAATAGTTGTTATGGGTGCAAACCACATATATATAA [GTGCAC_site9428] | 11 |
| TGTCGGCTTAGATTAGTGCACTGAAAAATGAAGTAT [GTGCAC_site9919] | 10.5 |
| ATATATAACGTGCACACACACATTTACGTATGAATA [CACACA_site6948] | 10.4 |
| ATATTATATATATAGGTGCGAGTATTTTATAAATAT [GTGCAC_site9889] | 9.06 |
| TATAATAAAATTTTTACACACTTTAAAAAAAAAAAA [CACACA_site524] | 6.88 |
| TATTTTTTTTGTTAGGTGCATTTACATTTATTTTTA | 9.93 |
| TATATATATTAGTGTGCACACTTTTTATTTTTATCC [CACACA_site8506] | 8.6 |
| TTCAAACATATTAATTGTACATACAACAAAACCATG [XGTACX_site5149] | 7.13 |
| ATATATTTATTAAGGTGTACAAAAATTATGTTGCAT [XGTACX_site7546] | 7.16 |
| AATTTATATAATTTTGTGCACAATATTCATGTATAT | 8.93 |
| ATATATTTTAGGAGAGTGCATTTAATATTATTTAAT [GTGCAC_site9444] | 8.99 |

| Sequence | gcPBM binding intensity (ln) |
| --- | --- |
| TGATTCTTTTGTATCACACACACTTAGTTTAATTTT [CACACA_site2404] | 6.85 |
| ATATAAATTTTTTATGAACACACAAATACAGACACT [CACACA_site8848] | 7.37 |
| AAAGAACAAATAAAACATAAAATAATATATATAGAT [CACACA_negctrl_site1764] | 7.02 |
| CTATAAATATTTTATTGTACACACTTTTTATGAATG [XGTACX_site6711] | 7.22 |
| AAGAAAATATAAAATGCACACTATAAATTGTATATA [CACACA_site7928] | 7.84 |
| TTGTTGTATTATTTATGTACATATGTATATGTATAT [XGTACX_site1315] | 7.17 |
| CAAAAGGATATGCACACACACACACGGATATTTATA [CACACA_site7099] | 7.41 |
| GTAGTGGTTGAATATACACACATATATAAATAAATA [CACACA_site7282] | 7 |
| TTATATATTTATATATGTACACATTTTACCATTTTT [XGTACX_site2142] | 6.9 |
| TATATAATATATATAGTGCATAAGTTCAAAAGAATA [GTGCAC_site9805] | 8.73 |
| TACAATATATTTATAGTGCATATTACTTTTAACTTT | 8.41 |
| GAATGTCTAATTTTGATGCACACTTTTGTGCAATTA [CACACA_site2902] | 8.6 |
| CTTTTATGAAACAGTGCACACATAAAAATATATACA [CACACA_site8981] | 11.3 |
| ACAAAAAAAAACGTGGTGCATTAATAATATTGTATA [GTGCAC_site9469] | 10.3 |
| TTTCTTTTTAAATAGGTGCATATTTTTATAAATATA | 11 |
| AAATTAAAGATAAAAGTGCAAAATTATAAATTTATT | 7.97 |
| TTGTATATTTTATGTACACACAATAAGTTAATATAA [CACACA_site4655] | 7.29 |
| TTAAAAATGTGTGTGCGTACATAATATTTCGAAAAA [XGTACX_site8197] | 7.03 |
| AAAAAAAAAAAAAATAGTACAATACCCAAATATAAC [XGTACX_site6684] | 7.3 |

| Sequence | gcPBM binding intensity (ln) |
| --- | --- |
| CTAATCGTGCACAACTGTACATTTGTCAAGGGCAAT [XGTACX_site8662] | 10.4 |
| GTTAATATTTTTGGGGGTACTTAAAAAAAAAAAAAA [XGTACX_site1477] | 7.78 |
| CTAAAAATCTTTTGTTGTACTTTTAGATAATCAGGA [XGTACX_site3968] | 7.06 |
| ATATTTATAAATTGCACACAAATAATAACATTATAT [CACACA_site5322] | 7.13 |
| TAAAAATAATTTGCATGTACATAGGTCGATGTATTT [XGTACX_site1357] | 7.08 |
| TTATATAAAGAATGTACACACAGAAATGCACCCACA [CACACA_site2282] | 12.2 |
| TGTAAATTATAACGTGCACACATATTTAAAATGAAA [CACACA_site8915] | 10.6 |
| AAAACATAAATACATACACACATAATATATATTAAT [CACACA_site109] | 7.06 |
| TACTTTTATATAGAAAGTACATACAATTCATAGAAT [XGTACX_site2182] | 6.98 |
| AACCATTTTAAATATGCACACAGATGCACTAACACA [CACACA_site8565] | 11 |
| TGTTTATTTTTTTTATGTACTTATTTTTTATTGCAT [XGTACX_site719] | 7.61 |
| TATAAAAATGTGCACACACACACATATTTATATTTA [CACACA_site6826] | 8.97 |
| TACAAATATATATGCACACACATATACATACAGATA [CACACA_site5238] | 7.27 |
| AAAATATAAAGTATTTGTACATAATATATTTTTAAA [XGTACX_site3494] | 6.81 |
| GAATAATATGGACATACACACATATACATACCTATA [CACACA_site7075] | 7.25 |
| ATATTATATATATACACACACACATGCATGCACATA [CACACA_site7917] | 8.98 |
| AACACACACATATATATATATATATATATATATATA [GTGCAC_negctrl_site573] | 9.64 |
| GTATATATATATATATATATATATTTTTATTTATTT [CACACA_negctrl_site589] | 7.42 |
| ATAATATTCGAGTGTGCACACAAACATACATATATA [CACACA_site3396] | 8.79 |
